Assay [1] is described as follows: Cell Viability - Hek293 (AID 427;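 active means compounds whose dose-response curve shows a full or clear partial loss of cell viability, called from curve shape rather than a numeric limit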;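 further: potency means the concentration at half of the fitted maximal effect; cells exposed to compound for 40 hours at 37 °C before reading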). Conditions: qHTS. In short, it runs like this: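 HEK293 cells in complete medium were exposed to compound for 40 hr at 37 °C, then cellular ATP was read by CellTiter-Glo luminescence. Data were normalized to DMSO (basal) and 100 uM tamoxifen (100% inhibition), and AC50 came from Hill fits.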
Assay [2] is described as follows: Cellular Toxicity (caspase-3) N2a (AID 665).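 Further: compound exposure lasted 16 h at 37 °C before readout.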 To be noted: N2a cells, luminescence, normalized: DMSO 0%, 10 µM staurosporine 100%; at 92.2 µM (top of the series). In a few lines: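 Mouse N2a neuroblastoma cells (1500/well) were treated with compounds for 16 h at 37 °C, then caspase-3/7 activity was read by Caspase-Glo luminescence after 1 h at room temperature. Data were normalized to DMSO and 10 uM staurosporine; AC50 from Hill fits.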

A short description of assay [3]: MultiTox-Fluor Cytotoxicity Assay - LYMP1-001 - Dead Cells (AID 946).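 Further: 0% = DMSO and 100% = tetraoctylammonium bromide.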 Conditions: LYMP1-001 lymphoblastoid cells, dead-cell protease fluorescence; series mostly up to 92.2 µM. In a few lines:
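LYMP1-001 lymphoblastoid cells (2500/well) treated 16 h at 37 C. Dead-cell protease cleavage of bis-AAF-R110 read at Ex/Em 485/520. Normalized to DMSO and 15 uM tetraoctylammonium bromide; AC50 from Hill fits.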

A short description of assay [4]: Cell Viability - LYMP2-004 (AID 966).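 Further: plate controls were DMSO only for no effect and tetraoctylammonium bromide control for full effect; nearly all actives have a fitted effect of over 65% in size.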 To be noted: LYMP2-004 lymphoblastoid cell viability, qHTS; series mostly up to 92.2 µM. In a few lines: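 Human lymphoblastoid cells (2500/well) in complete medium were treated with compounds for 24 hr at 37 C, then intracellular ATP was measured by CellTiter-Glo luminescence. AC50 values came from Hill-equation fits of concentration-response data.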

Assay [5] can be described thus: Cell Viability - LYMP2-005 (AID 967).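 Further: plate controls were DMSO only for no effect and 92 µM tetraoctylammonium bromide control for full effect.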 Conditions: LYMP2-005 lymphoblastoid cell viability; series mostly up to 92.2 µM. In short, it runs like this:
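Steps: seed 2500 LYMP2-005 cells/well, incubate 5 h at 37 C, add compound, incubate 24 h at 37 C, add CellTiter-Glo, wait 30 min at RT, read luminescence. Concentration-response data fitted to Hill equation for AC50.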

Assay [6] can be described thus: Cell Viability - LYMP2-013 (AID 970).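 Further: 0% = DMSO only and full inhibition = tetraoctylammonium bromide control; nearly all actives have a fitted effect of over 55% in size.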 Conditions: LYMP2-013 lymphoblastoid cells viability; series mostly up to 92.2 µM. In short, it runs like this: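 Human lymphoblastoid cells, 2500/well, were preincubated 5 hr at 37 C, then treated with compounds for 24 hr at 37 C in complete medium. Intracellular ATP was read by CellTiter-Glo luminescence; AC50 from Hill-equation fits of concentration-response data.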

The nature of assay [7]: Cell Viability - LYMP2-002 (AID 977).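 Further: compound exposure lasted 24 h at 37 °C; plate controls were DMSO only for no effect and 92 µM tetraoctylammonium bromide for full effect.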 Conditions: LYMP2-002 lymphoblastoid cell viability, qHTS; series mostly up to 92.2 µM. In a few lines: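 Human lymphoblastoid LYMP2-002 cells, 2500 per well, exposed to compounds for 24 h at 37 C in complete medium; viability read as intracellular ATP by CellTiter-Glo luminescence, AC50 from Hill fits.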
Assay [8] in a line: Cell Viability - LYMP2-010 (AID 981). Further: nearly all actives have a fitted effect of over 55% in size. Further: potency means the concentration at half of the fitted maximal effect. Conditions: LYMP2-010 lymphoblastoid cell viability, qHTS; series mostly up to 92.2 µM. In a few lines:
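Human lymphoblastoid LYMP2-010 cells (2500/well) were preincubated 5 hr at 37 C, then exposed to compounds for 24 hr at 37 C in complete medium. Intracellular ATP was measured by CellTiter-Glo luminescence after 30 min at room temperature; AC50 from Hill-fitted concentration-response.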

The nature of assay [9]: Cell Viability - LYMP2-016 (AID 984). Further: on the % scale 0 is the no-effect control and ±100 the full control effect; nearly all actives have a fitted effect of over 55% in size. Conditions: LYMP2-016 lymphoblastoid cell viability, qHTS; series mostly up to 92.2 µM. In a few lines: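 qHTS, 1536-well: 2500 LYMP2-016 cells/well, 5 hr 37 C, compound added, 24 hr 37 C, CellTiter-Glo 30 min RT, luminescence. Tetraoctylammonium bromide positive control. AC50 via Hill fit.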
The nature of assay [10]: Cell Viability - LYMP2-024 (AID 988). Further: nearly all actives have a fitted effect of over 60% in size. Further: potency means the concentration at half of the fitted maximal effect. To be noted: LYMP2-024 lymphoblastoid cell viability; series mostly up to 92.2 µM. In short, it runs like this: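 Human lymphoblastoid cells (2500/well) in complete medium were preincubated 5 hr at 37 C, then exposed to compounds for 24 hr at 37 C. Intracellular ATP was read by CellTiter-Glo luminescence; AC50 from Hill-equation fits of concentration-response data.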

Assay [11] can be described thus: Cell Viability - LYMP1-002 - Assay at 24 hr (AID 993). Further: on the % scale 0 is the no-effect control and ±100 the full control effect. To be noted: LYMP1-002 lymphoblastoid cells viability; series mostly up to 92.2 µM. In a few lines:
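Human lymphoblastoid LYMP1-002 cells, 2500/well in complete medium, were treated with compounds for 24 h at 37 C; intracellular ATP was read by CellTiter-Glo luminescence. AC50 values came from Hill-equation fits of qHTS concentration-response data.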

For assay [12], the target named is Glucocorticoid receptor (Homo sapiens) (UniProt P04150). Description: qHTS assay for small molecule antagonists of glucocorticoid receptor signaling (AID 588533; active means well fitted inhibition curve with a large enough effect in the signal ratio, with a control signal flat, not every such curve was filed as active; the % refers to the signal ratio; further: on the % scale 0 is the no-effect control and ±100 the full control effect). To be noted: HeLa MMTV-bla, GRE beta-lactamase ratio, antagonist mode, 18 h; series mostly up to 76.8 µM. In short, it runs like this:
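Antagonist-mode qHTS: compound titrations added to GRE-bla HeLa cells, then dexamethasone 2 nM final; 18 h, 37 C. CCF4 FRET fluorescence normalized to dexamethasone and DMSO; IC50 from Hill fit.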

In assay [13] the target is Vitamin D3 receptor (Homo sapiens) (UniProt P11473). Description: qHTS assay for small molecule antagonists of vitamin D receptor signaling (AID 588541; calls by dose curve;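 further: receptor activated by calcitriol during compound treatment; on the % scale 0 is the no-effect control and ±100 the full control effect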). To be noted: HEK293T VDR-UAS-bla, beta-lactamase ratio, antagonist mode; series mostly up to 76.7 µM. In a few lines: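 VDR-UAS-bla HEK293T cells in 2% charcoal-stripped FBS were stimulated with 1-alpha,25-dihydroxyvitamin D3 (3 nM final) plus compound for 16 h at 37 C. The beta-lactamase CCF4 readout was normalized to 50 nM agonist and DMSO, and Hill fits gave IC50.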
Vitamin D3 receptor (Homo sapiens), sequence (P11473 whole entry, looked up): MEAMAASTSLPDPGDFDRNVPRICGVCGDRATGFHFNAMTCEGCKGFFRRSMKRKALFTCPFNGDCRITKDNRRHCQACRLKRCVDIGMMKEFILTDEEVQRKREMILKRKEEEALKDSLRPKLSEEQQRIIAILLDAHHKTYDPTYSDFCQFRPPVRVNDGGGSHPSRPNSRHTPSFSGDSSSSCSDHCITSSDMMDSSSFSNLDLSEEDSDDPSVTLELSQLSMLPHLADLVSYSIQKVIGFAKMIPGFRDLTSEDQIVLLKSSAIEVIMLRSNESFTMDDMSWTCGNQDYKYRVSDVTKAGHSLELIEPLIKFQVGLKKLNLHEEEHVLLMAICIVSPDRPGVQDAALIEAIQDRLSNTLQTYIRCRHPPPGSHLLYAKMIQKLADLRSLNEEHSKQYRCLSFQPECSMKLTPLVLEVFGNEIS

Assay [14] is described as follows: qHTS assay for small molecule antagonists of the retinoid-related orphan receptor gamma (ROR-gamma) signaling pathway - cell viability counter screen (AID 720652; active means well fitted curve in the direction sought with a large enough effect in the repeat runs; an effect the other way counts as inactive or inconclusive;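 further: CHO reporter cells with doxycycline-induced ROR-gamma expression; compound exposure lasted 16 hr before ATP read; on the % scale 0 is the no-effect control and ±100 the full control effect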). To be noted: RORgamma reporter cell line viability counter screen; series mostly up to 92.2 µM. In a few lines: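 Counter screen in CHO cells carrying TET-inducible ROR-gamma and an ROR response element-luciferase reporter; cells plated 5 hr, compound pinned, doxycycline added, then 16 hr at 37 C. Viability read as intracellular ATP by CellTiter-Glo luminescence.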

Assay [15] can be described thus: qHTS Assay for Identification of Small Molecule Agonists for Hypoxia Response Element Signaling Pathway (AID 914; active means well fitted activation curve with a large enough effect in the signal ratio, with a control signal flat, not every such curve was filed as active; the % refers to the signal ratio; further: % of control where 0% means no effect). Conditions: ME-180 (cervical carcinoma) HRE-bla reporter, beta-lactamase ratio, CoCl2, 17 h; activation: stronger effect = higher value. In a few lines:
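qHTS titration; ME-180 HRE-bla cells; EC50 CoCl2 co-treatment, 17 h at 37 degrees Celsius; CCF4 dye, ex 405nm, em 460nm and 530nm; %Activity from ratio; AC50.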

Assay [16] concerns the target Bile acid receptor (Homo sapiens) (UniProt Q96RI1). Description: qHTS assay for small molecule agonists of farnesoid X receptor signaling (AID 588527; calls by dose curve;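 further: 0% = vehicle basal and 100% = reference agonist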). Conditions: HEK293T FXR-UAS-bla, beta-lactamase ratio, 16 h; stronger effect = higher value. In a few lines:
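FXR-UAS-bla HEK293T cells (10% dialyzed FBS) preincubated 5-7 h at 37 C, then compounds at up to 92 uM for 16 h at 37 C. CCF4 beta-lactamase read-out after 2 h RT. Normalized to chenodeoxycholic acid (100 uM) and DMSO; Hill fit gave EC50 and efficacy.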

Assay [17] is described as follows: qHTS assay for small molecule disruptors of the mitochondrial membrane potential - 5 hr assay (AID 651755; calls by dose curve; further: on the % scale 0 is the no-effect control and ±100 the full control effect; nearly all actives have a fitted effect of over 40% in size). To be noted: JC-1-type ratio dye; series mostly up to 92.2 µM. In a few lines:
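HepG2 cells (2,000/well), attached overnight, exposed to compound 5 hr at 37C, then Mito-MPS dye 30 min. Fluorescence read for monomers (490/535 nm) and aggregates (540/590 nm).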

Assay [18] can be described thus: qHTS assay for small molecule antagonists of peroxisome proliferator-activated receptor delta signaling (AID 588535).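 Further: cells co-treated with a PPAR-delta agonist as stimulator during compound exposure.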 Conditions: HEK293T PPARd-UAS-bla, beta-lactamase FRET ratio, 18 h; 460 nm channel. In short, it runs like this: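 Cells were seeded at 4000 per well in assay medium containing 2% charcoal/dextran FBS and held 5 hrs at 37 C. Compounds were then added for 18 hrs. CCF4 substrate was applied for 2 hrs at room temperature before fluorescence reading.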

The target in assay [19] is Retinoic acid receptor RXR-alpha (Homo sapiens) (UniProt P19793). Description: qHTS assay for small molecule antagonists of retinoid X receptor alpha signaling (AID 588546; active means well fitted inhibition curve with a large enough effect in the signal ratio, with a control signal flat, not every such curve was filed as active; the % refers to the signal ratio). Conditions: HEK293T RXRa-UAS-bla, beta-lactamase ratio, antagonist mode. In short, it runs like this:
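Beta-lactamase reporter inhibition, read as CCF4 fluorescence ratio (ex 405, em 460/530 nm) after 2 h at RT. HEK293T UAS-bla cells, 2500/well, were stimulated with 9-cis-RA at 500 or 100 nM final alongside test compound for 18 h at 37 C.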

The target of assay [20] is Muscarinic acetylcholine receptor M1 (Rattus norvegicus) (UniProt P08482). Description: qHTS Assay for Antagonists of Acetylcholine Muscarinic M1 Receptor: Kinetic Measurement of Intracellular Calcium Response (AID 943).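 Further: Fluo-4 calcium signal as peak divided by basal fluorescence over 4 min; nearly all actives have a fitted effect of over 75% in size.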 To be noted: M1-expressing cells, kinetic intracellular calcium fluorescence; series mostly up to 35.3 µM. In a few lines: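 CHO cells stably expressing rat M1 were loaded with no-wash Fluo-4 dye for 1 h at 37C, pre-incubated 10 min with compound, then challenged with EC80 carbachol (100 nM final); kinetic calcium read 4 min, peak/basal ratio.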
Muscarinic acetylcholine receptor M1 (Rattus norvegicus), sequence (P08482 whole entry, looked up): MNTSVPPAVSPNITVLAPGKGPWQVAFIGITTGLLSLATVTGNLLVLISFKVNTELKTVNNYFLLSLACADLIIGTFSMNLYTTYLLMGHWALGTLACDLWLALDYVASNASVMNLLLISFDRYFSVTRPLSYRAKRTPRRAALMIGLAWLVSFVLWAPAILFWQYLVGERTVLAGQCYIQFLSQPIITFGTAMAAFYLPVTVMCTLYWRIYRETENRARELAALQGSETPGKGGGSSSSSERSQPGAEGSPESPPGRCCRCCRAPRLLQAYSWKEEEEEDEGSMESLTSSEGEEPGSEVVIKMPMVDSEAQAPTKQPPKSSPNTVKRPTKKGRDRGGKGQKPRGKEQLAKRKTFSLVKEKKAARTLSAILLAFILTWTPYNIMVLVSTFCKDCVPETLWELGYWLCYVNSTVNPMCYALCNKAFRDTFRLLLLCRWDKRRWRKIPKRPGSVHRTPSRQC

The structures appear in SMILES notation. Where “and” joins values, the source holds several entries; their conditions need not be identical. Identical values can stand only once. Results filed as inconclusive are left out. Calls of active or inactive are those of the source. Unless noted, the call rests on the fitted dose curve; in most records, active means well fitted curve in the direction sought with a large enough effect; inconclusive means small, poorly fitted or top-dose-only effect, or another doubt; inactive means no such curve, though single readings can be large; an effect the other way counts as inactive or inconclusive.

Retinoic acid receptor RXR-alpha (Homo sapiens), sequence (P19793 whole entry, looked up): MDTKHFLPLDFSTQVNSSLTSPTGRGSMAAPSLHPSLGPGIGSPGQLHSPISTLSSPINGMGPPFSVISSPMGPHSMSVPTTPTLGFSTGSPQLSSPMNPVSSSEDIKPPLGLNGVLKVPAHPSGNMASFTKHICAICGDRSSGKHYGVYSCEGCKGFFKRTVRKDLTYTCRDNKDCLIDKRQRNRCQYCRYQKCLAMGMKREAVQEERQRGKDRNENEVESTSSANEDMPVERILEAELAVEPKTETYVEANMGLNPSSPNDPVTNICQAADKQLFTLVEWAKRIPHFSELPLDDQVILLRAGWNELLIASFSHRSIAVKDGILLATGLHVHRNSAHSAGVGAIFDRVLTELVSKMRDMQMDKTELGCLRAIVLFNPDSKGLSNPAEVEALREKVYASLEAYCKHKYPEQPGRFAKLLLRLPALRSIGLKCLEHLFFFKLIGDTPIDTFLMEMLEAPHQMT
Bile acid receptor (Homo sapiens), sequence (Q96RI1 whole entry, looked up): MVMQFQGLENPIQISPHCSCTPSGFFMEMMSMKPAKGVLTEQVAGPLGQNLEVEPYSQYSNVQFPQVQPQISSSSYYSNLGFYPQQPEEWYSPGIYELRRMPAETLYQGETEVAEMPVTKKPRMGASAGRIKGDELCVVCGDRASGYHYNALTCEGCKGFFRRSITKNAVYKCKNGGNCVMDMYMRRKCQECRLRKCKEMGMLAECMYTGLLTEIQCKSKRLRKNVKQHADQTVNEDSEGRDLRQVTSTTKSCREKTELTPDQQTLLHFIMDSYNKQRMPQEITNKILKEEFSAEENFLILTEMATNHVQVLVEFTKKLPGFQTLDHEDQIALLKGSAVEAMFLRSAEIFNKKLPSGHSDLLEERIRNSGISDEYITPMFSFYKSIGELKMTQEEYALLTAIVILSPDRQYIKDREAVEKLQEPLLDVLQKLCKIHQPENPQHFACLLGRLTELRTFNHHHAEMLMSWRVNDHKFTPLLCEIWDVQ
Glucocorticoid receptor (Homo sapiens), sequence (P04150 whole entry, looked up): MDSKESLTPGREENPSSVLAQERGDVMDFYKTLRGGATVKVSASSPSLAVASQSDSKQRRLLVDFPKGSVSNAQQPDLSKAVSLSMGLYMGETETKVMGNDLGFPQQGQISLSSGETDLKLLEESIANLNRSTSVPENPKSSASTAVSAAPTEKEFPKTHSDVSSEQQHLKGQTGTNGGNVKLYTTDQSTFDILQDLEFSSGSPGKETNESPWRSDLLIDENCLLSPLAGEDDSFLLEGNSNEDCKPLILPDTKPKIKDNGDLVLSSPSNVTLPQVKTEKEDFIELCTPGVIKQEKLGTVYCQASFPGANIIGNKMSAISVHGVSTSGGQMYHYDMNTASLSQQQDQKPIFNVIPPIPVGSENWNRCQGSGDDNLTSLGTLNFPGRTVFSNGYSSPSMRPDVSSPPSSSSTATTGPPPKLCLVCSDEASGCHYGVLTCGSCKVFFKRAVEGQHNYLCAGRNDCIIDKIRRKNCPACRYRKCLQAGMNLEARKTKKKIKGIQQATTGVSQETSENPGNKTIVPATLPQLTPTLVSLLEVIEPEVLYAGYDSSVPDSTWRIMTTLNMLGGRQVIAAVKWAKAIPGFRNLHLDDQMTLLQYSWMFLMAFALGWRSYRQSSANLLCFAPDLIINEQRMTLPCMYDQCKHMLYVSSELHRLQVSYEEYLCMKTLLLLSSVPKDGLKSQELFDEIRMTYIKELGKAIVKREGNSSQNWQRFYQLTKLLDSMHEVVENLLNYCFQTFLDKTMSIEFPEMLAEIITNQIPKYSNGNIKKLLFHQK

Regarding `CCNc1nc(Cl)nc(NC(C)C)n1`, the Potency in assay [1] is > 92 µM (inactive). For the same compound, the caspase-3 activation in assay [2] was -0.492% (inactive). In addition, the Potency entry in assay [3], in assay [4], in [5], in assay [6], in [7] and in assay [8] was “inactive” throughout. For the same compound, the Potency result in [9], in assay [10], in assay [11], in assay [12] and in assay [14] was “inactive” in each case. Moreover, the result in [13] was inactive.

With `CCC[C@@](C)(COC(N)=O)COC(=O)NC(C)C`, the activation in assay [15] was -3.35% (inactive).

As to `C[C@@]12CC[C@H]3[C@@H](CC[C@@H]4C[C@H]5S[C@H]5C[C@]43C)[C@H]1CC[C@H]2O`, the activation in assay [15] is 1.68% (inactive).

For the compound `CCc1cccc(CC)c1N(COC)C(=O)CCl`, in [2], the caspase-3 activation is 4.56% (inactive). The Potency in assay [8] and in assay [10] was 50.1 µM (active) throughout. Besides, the Potency result in assay [11], in assay [17] and in assay [14] was “inactive” in each case. Also, the activation in assay [16] was -2.1% (inactive).

Take `CNC(=O)O/N=C/C(C)(C)SC`: the Potency in assay [1] was > 92 µM (inactive). Also, the Potency result in assay [3], in assay [4], in assay [5], in [6], in assay [7] and in assay [9] was “inactive” each time. The Potency entry in assay [11], in assay [12], in assay [17] and in assay [14] was “inactive” throughout. For the same compound, the activation in [16] was 1.35% (inactive) and 5.69% (inactive) and 1.03% (inactive). In addition, the max response is -48.7% and -22% in assay [18]; -10.4% (inactive) and 16.3% (inactive) and -14.6% (inactive) in assay [19].

Turning to `CS(=N)(=O)CC[C@@H](N)C(=O)O` (some centres undefined), the Potency result in assay [20] was “inactive”.

For `C=CCc1ccc(OC)cc1`, in assay [1], the Potency was > 92 µM (inactive). Also, the Potency entry in assay [3], in assay [5], in assay [6], in [7], in assay [8] and in assay [9] was “inactive” each time. For the same compound, the Potency result in assay [10], in assay [11] and in [14] was “inactive” throughout. In addition, the max response in [18] was -9.08%.
